The subject of one assay is SERPINA7 (gene 6906). The assay can be described thus: CCTE_GLTED_hTBG: CCTE's human Thyroxine-binding Globulin (TBG) Inhibition Assay, Great Lakes Toxicology and Ecology Division (GLTED) Lab (AID 2284343).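 Further: active chemicals lower fluorescence versus DMSO baseline by displacing probe.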 The method, boiled down: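 Human TBG incubated 2 h with test chemical; displacement of ANSA probe read by fluorescence, 380 nm excitation/475 nm emission. Loss of signal relative to DMSO.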

Assay [1] can be described thus: CCTE_Mundy_HCI_iCellGluta_NOG_NeuriteCount: CCTE's Neurite Outgrowth Assay in iCellGluta cells for Neurite Count, Mundy Lab (AID 2284342).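 Further: chemical exposure about 48 hours starting 2 hours after plating.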
Assay [2] can be described thus: Tanguay_ZF_120hpf_MO24: Oregon State University Tanguay Lab 24 Hour Post-fertilization zebrafish Assay for Mortality (AID 2284389; active means hit-call score of the fitted dose curve at least 0.9, where 1 is the maximum; inactive means score below 0.9). In outline: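 Dechorionated wild-type zebrafish embryos, 1 per well, statically exposed from 6 hpf at 28C, 0.64% DMSO final. Mortality scored as binary present/absent at 24 hpf by brightfield microscopy, relative to DMSO.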
Assay [3] is described as follows: Tanguay_ZF_120hpf_DP24: Oregon State University Tanguay Lab 24 Hour Post-fertilization zebrafish Assay for Delayed Development (AID 2284390; active means hit-call score of the fitted dose curve at least 0.9, where 1 is the maximum; inactive means score below 0.9). The method, boiled down:
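Dechorionated 5D wild-type zebrafish embryos exposed statically from 6 hpf, one per well, 0.64% DMSO final, 28 C, sealed and dark. Developmental progression scored at 24 hpf by brightfield as binary present/absent; dead embryos excluded.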

The nature of assay [4]: Tanguay_ZF_120hpf_CRAN: Oregon State University Tanguay Lab 120 Hour Post-fertilization zebrafish Assay for Craniofacial Malformation (AID 2284397; active means hit-call score of the fitted dose curve at least 0.9, where 1 is the maximum; inactive means score below 0.9). In outline:
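Dechorionated Tropical 5D wild-type zebrafish embryos, one per well, were statically exposed from 6 to 120 hpf at 28C in 0.64% DMSO, with 5uM trimethyltin chloride as positive control. Craniofacial malformation was scored present/absent by brightfield microscopy, relative to DMSO.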

Assay [5] can be described thus: Tanguay_ZF_120hpf_AXIS: Oregon State University Tanguay Lab 120 Hour Post-fertilization zebrafish Assay for Axial Malformation (AID 2284398; active means hit-call score of the fitted dose curve at least 0.9, where 1 is the maximum; inactive means score below 0.9). The method, boiled down:
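Dechorionated 5D wild-type zebrafish embryos exposed statically, one per well, from 6 to 120 hpf at 28C, 0.64% DMSO. Axial malformation scored as present/absent by brightfield microscopy at 120 hpf; dead embryos not scored.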

Assay [6] deals with SRY-box transcription factor 2 (SOX2) Protein Expression, Deisenroth Lab, SOX2 (gene 6657). Put plainly: CCTE_Deisenroth_DEVTOX-GLR_legacy_Sox2: (Legacy) CCTE's DevTox GLR-Endo Assay Evaluation of SRY-box transcription factor 2 (SOX2) Protein Expression, Deisenroth Lab (AID 2284346; active means hit-call score of the fitted dose curve at least 0.9, where 1 is the maximum; inactive means score below 0.9). Here is the method:
CCTE_Deisenroth_DEVTOX-GLR_legacy assay is a cell-based, multiplex-readout assay that uses RUES2-GLR, a human pluripotent cell line, with measurements taken at 48 hours after chemical dosing in a 384-well microplateCCTE_Deisenroth_DEVTOX-GLR_legacy_Sox2 is one of 4 assay components calculated from the CCTE_Deisenroth_DEVTOX-GLR_legacy assay that measures an increase in the percentage of cells in an ectodermal or pluripotent state. It is designed to make measurements of inducible reporter a form of fluorescent protein induction as detected with optical fluorescence microscopy. Percentage Sox2+ cells are determined by calculating the number of Sox2+ cells divided by cell count. A cell is Sox2+ if the cell Sox2 mean intensity is 5x BMAD above the directed endoderm control median cell Sox2 mean. The assay endpoint was analyzed with bidirectional fitting with the 0.2% DMSO control median percent Sox2 in the CCTE_Deisenroth_DEVTOX-GLR_Endo assay subtracted.Data from the assay component CCTE_Deisenroth_DEVTOX-GLR_legacy_Sox2 was analyzed into 1 assay endpoint. This assay endpoint, CCTE_Deisenroth_DEVTOX-GLR_legacy_Sox2, was analyzed in the positive analysis fitting direction relative to DMSO as the negative control and baseline activity. Using a type of inducible reporter, gain-of-signal activity can be used to understand changes in gene expression. Furthermore, this assay endpoint can be referred to as a secondary readout, because this assay has produced multiple assay endpoints where this one serves as a measure of pluripotency or ectoderm differentiation. To generalize the intended target to other relatable targets, this assay endpoint is annotated to the transcription factor intended target family, where the subfamily is SRY-related HMG-box.
All assay protocols are aligned to the DevTox GLR-Endo assay workflow. […] Cell identification and mean biomarker fluorescence intensities are calculated with image analysis software to determine the total cell counts for viability assessment and the biomarker expression frequency for each lineage-dependent assay. […]

Assay [7] is described as follows: CCTE_Deisenroth_H295R-HTRF_384WELL_ESTRADIOL: CCTE's H295R-HTRF Assay Evaluation of Estradiol Concentration, Deisenroth Lab (AID 2284361; active means hit-call score of the fitted dose curve at least 0.9, where 1 is the maximum; inactive means score below 0.9). The conditions noted are these: actives raise or lower the signal. In outline:
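H295R cells exposed 48 h to chemicals at 0.001 - 100 uM final (nine points, triplicate); estradiol in conditioned medium measured by HTRF immunoassay, fitted bidirectionally versus DMSO. Viability by CellTiter-Glo on same plates.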
For orientation: In TR-FRET formats the signal depends on donor and acceptor labels being close together.

The nature of assay [8]: CCTE_Deisenroth_H295R-HTRF_384WELL_TESTOSTERONE: CCTE's H295R-HTRF Assay Evaluation of Testosterone Concentration, Deisenroth Lab (AID 2284373; active means hit-call score of the fitted dose curve at least 0.9, where 1 is the maximum; inactive means score below 0.9). Conditions: actives raise or lower the signal. In outline:
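H295R cells were acclimated 24 h, then exposed 48 h to nine concentrations (0.001–100 uM final) in technical triplicate, n=5. Testosterone in conditioned medium was measured by HTRF (em 620/665 nm). Fitting was bidirectional versus DMSO; CellTiter-Glo viability ran on the same plates.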

Assay [9] is described as follows: CCTE_Deisenroth_H295R-HTRF_384WELL_CTOX: Cytotoxicity Assessment in CCTE's H295R-HTRF Assay, Deisenroth Lab (AID 2284380). The protocol:
CCTE_Deisenroth_H295R-HTRF_384WELL assay is a cell-based, multiplex-readout assay that uses H295R, a human adrenocortical carcinoma cell line, with measurements taken at 48 hours after chemical dosing in a 384-well microplateCCTE_Deisenroth_H295R-HTRF_384WELL_CTOX is one of 3 assay components measured in the CCTE_Deisenroth_H295R-HTRF_384WELL assay (2 hormones and 1 viability components). It is designed to make measurements of adenosine triphosphate (ATP), a form of viability reporter, as detected with luminescence intensity signals by CellTiter-Glo 2.0 cytotoxicity assay technology.This assay endpoint, CCTE_Deisenroth_H295R-HTRF_384WELL_CTOX, was analyzed in the positive fitting direction relative to DMSO as the negative control and baseline of activity. […]
Standard operating procedures for the cell culture medium, maintenance, expansion, and cryopreservation of the NCI-H295R adrenocortical carcinoma adherent cell line were adopted directly from guideline specifications (EPA 2011, OECD 2011). […] Fluorescent endpoint measurements are conducted with a microplate reader equipped with an HTRF-compatible filter set (ex: 320 (10) […]; em: 620 (10) and 665 (10) nM). […] After collecting conditioned medium samples on Day 3, the viability assay is immediately performed and luminescence readings measured on a microplate reader. […]

AC50 and outcome data for 18 compounds are collected here from PubChem BioAssay (EPA / NIEHS).

The AC50 is the concentration giving half of the maximal activity seen.

Values joined by “and” are separate entries in the source; they are usually repeats but may differ in a detail not shown here. Equal entries are not always repeated. Records with an inconclusive call do not appear. Where a structure was tested more than once in an assay, its records may differ in their call. Active and inactive are the calls of the source. How the source made its calls, unless noted: active means hit-call score of the fitted dose curve at least 0.9, where 1 is the maximum; inconclusive means response in the unintended direction; inactive means score below 0.9.

Take `CC(C)(C)CC(C)(C)c1ccc(O)c(-n2nc3ccccc3n2)c1`: the half-maximal activity concentration (AC50) in the assay with SERPINA7 (gene 6906) is 16.3 µM (active).
Turning to `O=C(O)c1ccccc1C(c1ccc(O)cc1)c1ccc(O)cc1`, in the assay with SERPINA7 (gene 6906), the AC50 was 49.9 µM (active).
`CCCCCCCCCCCCc1ccccc1S(=O)(=O)O`: the AC50 with SERPINA7 (gene 6906) was 4.89 µM (active).
For `OCCC(F)(F)C(F)(F)C(F)(F)C(F)(F)C(F)(F)C(F)(F)C(F)(F)C(F)(F)F`, the compound was classed as inactive in [1], in assay [2], in [3], in [4] and in assay [5].
For `NC(=O)N1C(=O)C(C(=O)c2cc(Cl)cs2)c2cc(F)c(Cl)cc21` (centres undefined), in the assay with SERPINA7 (gene 6906), the AC50 is 7.27 µM (active).
Regarding `COc1ccc([N+](=O)[O-])cc1N`, the AC50 with SERPINA7 (gene 6906) is 50 µM (active).
Turning to `CC1=C(/C=C/C(C)=C/C=C/C(C)=C/C(=O)O)C(C)(C)CCC1`, the AC50 in assay [6] is 82.8 µM (active).
As for `O=C(O)Cc1cc(I)c(Oc2cc(I)c(O)c(I)c2)c(I)c1`, in the assay with SERPINA7 (gene 6906), the AC50 was 0.0197 µM (active).
On to `OCCC(F)(F)C(F)(F)C(F)(F)C(F)(F)C(F)(F)C(F)(F)F`, for which the call in assay [1], in assay [2], in [3], in assay [4] and in assay [5] was inactive.
Consider `Cc1cc(C)c(O)c(C)c1`, for which the compound was called inactive in the assay on SERPINA7 (gene 6906).
Consider `C[C@@H]1C[C@H]2[C@@H]3CCC4=CC(=O)C=C[C@]4(C)[C@@]3(F)[C@@H](O)C[C@]2(C)[C@@]1(O)C(=O)COP(=O)(O)O`, for which the call in assay [6] was inactive.
The same measure, in the same setting: the value for `CC(O)CO` (centres undefined) was “inactive”.
As for `CC[C@H](c1ccc(O)cc1)[C@@H](CC)c1ccc(O)cc1`, the AC50 in the assay with SERPINA7 (gene 6906) is 8.97 µM (active).
As to `O=[N+]([O-])c1ccc(O)cc1`, the AC50 in the assay with SERPINA7 (gene 6906) was 33.3 µM (active) and 47.2 µM (active).
With `ClC1=C(Cl)C(Cl)(Cl)C(Cl)=C1Cl`, the concentration at half-maximal activity (AC50) with SERPINA7 (gene 6906) was 23.9 µM (active).
`CC#C[C@]1(O)CC[C@H]2[C@@H]3CCC4=CC(=O)CCC4=C3[C@@H](c3ccc(N(C)C)cc3)C[C@@]21C`: the AC50 in [1] is 58.9 µM (active). Moreover, the outcome in assay [1], in assay [7], in assay [8] and in assay [9] was inactive.
For `C=C(C)C(=O)OCCC(F)(F)C(F)(F)C(F)(F)C(F)(F)C(F)(F)C(F)(F)F`, the outcome in assay [1], in [2], in assay [3], in assay [4] and in [5] was inactive.
Consider `CC[C@H](C)[C@@H](C(=O)O)n1sc2ccccc2c1=O`, for which the AC50 in the assay with SERPINA7 (gene 6906) was 18.2 µM (active).
